PubChem BioAssay (NCI)
Compounds without any hit were thinned out: in the full panel of roughly 79,000, 15% have a hit. Activity calls are given as the source filed them. No stated cut-off is given here; in the data, active means growth inhibition above about 70%; inactive means the rest.

Assay: NCI Yeast Anticancer Drug Screen. Data for the cln2 rad14 strain (AID 165);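 further: 0% = growth equal to vehicle treated cultures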
Settings: S. cerevisiae cln2 rad14 strain, stronger effect = higher value
Procedure: Growth inhibition of yeast strains with defined genetic alterations is measured as a screen for potential anti-cancer activity. Selected strains with alterations in DNA damage repair or cell cycle control were exposed to compounds and growth inhibition was measured relative to vehicle treated controls. The strain used in this assay is cln2 rad14

[1] = at 5.0 µM (retest, dose inferred, filed as 0.5)
[2] = at 50.0 µM (retest, dose inferred, filed as 5.0)

Row | SMILES | growth inhibition [1] | growth inhibition [2] | growth inhibition (at 50.0 µM)
1 | CCCCOC(=O)c1n[nH]c(C)c1N=NN(C)C | 95% (active) | 99% (active) | 99.4% (active)
2 | CNC(=O)OCc1c(-c2ccccc2)c(-c2ccccc2)n(-c2ccc(OC)cc2)c1COC(=O)NC | 26% (inactive) | 98% (active) | 84.9% (active)
3 | Cc1ccc(NC(Nc2ccc(C)cc2C)=C(/C=C(\Cl)[N+](=O)[O-])[N+](=O)[O-])c(C)c1 | 98% (active) | 93% (active) | 93.2% (active)
4 | O=CC(O)C(O)C(O)C(O)C(=O)NCCCCCCCCCCCCNC(=O)C(O)C(O)C(O)C(O)C=O (configuration not stated) | -2% (inactive) | 18% (inactive) | 25.2% (inactive)
5 | CC(=O)Oc1ccc(-c2ccccc2)cc1Br | 7% (inactive) | 95% (active) | 85.1% (active)
6 | CN1C(=O)OC(C)(c2ccccc2)C1=O (configuration not stated) | 2% (inactive) | -1% (inactive) | 78% (active)
7 | O=C(SC(O)c1ccc(Cl)cc1)c1ccccc1 (configuration not stated) | -4% (inactive) | 58% (inactive) | 22.9% (inactive)
8 | Cc1ccc[n+](CC(=O)C2CCC3C4CC=C5CC(O)CCC5(C)C4CCC23C)c1 (configuration not stated) | 6% (inactive) | 25% (inactive) | 90.1% (active)
9 | Oc1ccc2oc3ccccc3c2c1 | -3% (inactive) | 46% (inactive) | 75.5% (active)
10 | COc1ccc(/C(Cl)=C(\C=O)c2ccc(Cl)cc2)cc1OC | 7% (inactive) | 49% (inactive) | 0.1% (inactive)
11 | CC1(C)c2ccccc2-c2nc3ccccc3cc2C1Br (configuration not stated) | -22% (inactive) | 4% (inactive) | 44.3% (inactive)
12 | CN(C)CC/[N+]([O-])=C(/c1ccccc1)C12CC3CC(CC(C3)C1)C2 | 7% (inactive) | -1% (inactive) | 17.1% (inactive)
13 | COc1ccc(C(=O)C2=C(C)Nc3ccc(Br)cc3S2)cc1 | -8% (inactive) | 16% (inactive) | -3.4% (inactive)
14 | Cc1nc2ccc(NCCN(C)C)c3c(=O)c4cc(O)ccc4n1c23 | 3% (inactive) | 16% (inactive) | 11.2% (inactive)
